PubChem BioAssay (NCATS)
Where “and” joins values, the source holds several entries; their conditions need not be identical. Equal values may be shown once. Results filed as inconclusive are left out. A call without a number means that no potency is given here. Calls of active or inactive are those of the source. Unless noted, the call rests on the fitted dose curve; in most records, active means well fitted curve in the direction sought with a large enough effect; inconclusive means small, poorly fitted or top-dose-only effect, or another doubt; inactive means no such curve, though single readings can be large; an effect the other way counts as inactive or inconclusive.

Tests used:
[1] = Cytometric Cell-Based qHTS for Inhibitors of the mTORC1 Signaling Pathway in MEF (Tsc2-/-, p53-/-) Cells (AID 2660);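 further: Tsc2 and p53 null MEFs carrying empty vector with compound for 24 h; percent of cells above a phospho-rpS6 to PI ratio cutoff in each well; series mostly up to about 38 µM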
How it was run: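 Cells are plated, treated with compound for 24 hrs at 37 degree Celsius, then fixed, blocked and immunostained for phospho-rpS6 Ser235/236. Propidium iodide counterstain follows. Per-well % positive cells is derived from the PI-normalized phospho-S6 signal.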

[2] = High Content Imaging Cell-Based qHTS for Inhibitors of the mTORC1 Signaling Pathway in MEF (Tsc2-/-, p53-/-) Cells (AID 2666);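 further: percent of cells scored positive for phospho-rpS6 Ser235/236 immunostaining by imaging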
How it was run: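 Cells were plated, dosed with compound after 24 hrs, and incubated another 24 hrs at 37 degree Celsius. Fixed cells were immunostained for phospho-rpS6 Ser235/236 and counterstained, and the normalized signal was scored as % active cells against rapamycin and DMSO controls.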

[3] = High Content Imaging Cell-Based qHTS for Inhibitors of the mTORC1 Signaling Pathway in MEF Cells (AID 2667); further: potency means the concentration at half of the fitted maximal effect
How it was run: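 Immunofluorescence for rpS6 phosphorylation in MEFs of Tsc2-/-, p53-/- background rescued with WT Tsc2. Compound exposure lasted 24 hrs. Inhibition was scored against rapamycin-treated control wells.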

[4] = Cytometry Cell-Based qHTS for Inhibitors of the mTORC1 Signaling Pathway in MEF cells (AID 2668); further: potency means the concentration at half of the fitted maximal effect
How it was run: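 Phospho-rpS6 (Ser235/236) immunofluorescence over PI signal, scored as % positive cells using thresholds from 7.5 nM rapamycin and DMSO wells, after 24 h compound exposure of WT-Tsc2-rescued Tsc2-/-, p53-/- MEFs. PI cell count recorded for viability.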

[5] = Validation screen for inhibitors of Lassa infection (AID 463096; calls by dose curve; further: potency means the concentration at half of the fitted maximal effect)
[6] = Validation screen for small molecules that induce DNA re-replication in MCF 10A normal breast cells (AID 463097); further: nearly all actives have a fitted effect of over 60% in size; further: potency means the concentration at half of the fitted maximal effect
How it was run: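 Read-out is Hoechst total nuclear intensity by fluorescence scanning imager, flagging increased high-DNA-content nuclei. Compounds were incubated with MCF 10A cells for 48 hr (37 C, 5% CO2) before 40 min staining.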

[7] = molecular target: Ubiquitin carboxyl-terminal hydrolase 2 (Homo sapiens) (UniProt O75604); assay: qHTS Validation Assay for Inhibitors of Ubiquitin-specific Protease USP2a Using CHOP2 as the Reporter (AID 463106); further: potency means the concentration at half of the fitted maximal effect
Sequence of Ubiquitin carboxyl-terminal hydrolase 2 (Homo sapiens) (O75604 whole entry, looked up): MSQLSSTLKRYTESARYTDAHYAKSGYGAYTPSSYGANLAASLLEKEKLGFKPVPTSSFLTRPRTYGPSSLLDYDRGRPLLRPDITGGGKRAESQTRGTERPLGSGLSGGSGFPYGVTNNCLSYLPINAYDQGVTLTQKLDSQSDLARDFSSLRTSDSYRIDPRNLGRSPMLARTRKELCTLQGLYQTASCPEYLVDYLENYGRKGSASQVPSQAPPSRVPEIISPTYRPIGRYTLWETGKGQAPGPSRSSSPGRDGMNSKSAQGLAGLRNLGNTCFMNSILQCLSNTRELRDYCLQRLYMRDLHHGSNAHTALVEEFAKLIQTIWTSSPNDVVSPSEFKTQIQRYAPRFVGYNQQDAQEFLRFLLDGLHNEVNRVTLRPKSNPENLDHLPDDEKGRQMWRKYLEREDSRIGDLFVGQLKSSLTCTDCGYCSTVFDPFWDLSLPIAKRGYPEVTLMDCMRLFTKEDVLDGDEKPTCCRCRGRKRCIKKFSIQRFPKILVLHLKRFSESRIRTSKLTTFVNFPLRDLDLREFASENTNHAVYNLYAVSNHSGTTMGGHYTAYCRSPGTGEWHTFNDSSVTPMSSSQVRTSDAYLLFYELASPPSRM
How it was run: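 10nM USP2 core + cpd, 30min RT; add 25nM Ub-CHOP2/25nM substrate; 60min RT; FI 485/531nm. Buffer Tris pH 8.0, CaCl2, BME, CHAPS. Norm. to NEM = 100% inhibition; time-zero read flags fluorescent artifacts.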

[8] = molecular target: DNA polymerase III PolC-type (Bacillus subtilis (strain 168)) (UniProt P13267); assay: qHTS Validation Assay for the Inhibitors of DNA Replication in Gram-Positive Bacteria (AID 485295);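 further: reconstituted holoenzyme with PolC plus beta clamp SSB and primase; PicoGreen fluorescence of double-stranded DNA made on primed circular M13 template; series mostly up to about 57 µM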
Sequence of DNA polymerase III PolC-type (Bacillus subtilis (strain 168)) (P13267 whole entry, looked up): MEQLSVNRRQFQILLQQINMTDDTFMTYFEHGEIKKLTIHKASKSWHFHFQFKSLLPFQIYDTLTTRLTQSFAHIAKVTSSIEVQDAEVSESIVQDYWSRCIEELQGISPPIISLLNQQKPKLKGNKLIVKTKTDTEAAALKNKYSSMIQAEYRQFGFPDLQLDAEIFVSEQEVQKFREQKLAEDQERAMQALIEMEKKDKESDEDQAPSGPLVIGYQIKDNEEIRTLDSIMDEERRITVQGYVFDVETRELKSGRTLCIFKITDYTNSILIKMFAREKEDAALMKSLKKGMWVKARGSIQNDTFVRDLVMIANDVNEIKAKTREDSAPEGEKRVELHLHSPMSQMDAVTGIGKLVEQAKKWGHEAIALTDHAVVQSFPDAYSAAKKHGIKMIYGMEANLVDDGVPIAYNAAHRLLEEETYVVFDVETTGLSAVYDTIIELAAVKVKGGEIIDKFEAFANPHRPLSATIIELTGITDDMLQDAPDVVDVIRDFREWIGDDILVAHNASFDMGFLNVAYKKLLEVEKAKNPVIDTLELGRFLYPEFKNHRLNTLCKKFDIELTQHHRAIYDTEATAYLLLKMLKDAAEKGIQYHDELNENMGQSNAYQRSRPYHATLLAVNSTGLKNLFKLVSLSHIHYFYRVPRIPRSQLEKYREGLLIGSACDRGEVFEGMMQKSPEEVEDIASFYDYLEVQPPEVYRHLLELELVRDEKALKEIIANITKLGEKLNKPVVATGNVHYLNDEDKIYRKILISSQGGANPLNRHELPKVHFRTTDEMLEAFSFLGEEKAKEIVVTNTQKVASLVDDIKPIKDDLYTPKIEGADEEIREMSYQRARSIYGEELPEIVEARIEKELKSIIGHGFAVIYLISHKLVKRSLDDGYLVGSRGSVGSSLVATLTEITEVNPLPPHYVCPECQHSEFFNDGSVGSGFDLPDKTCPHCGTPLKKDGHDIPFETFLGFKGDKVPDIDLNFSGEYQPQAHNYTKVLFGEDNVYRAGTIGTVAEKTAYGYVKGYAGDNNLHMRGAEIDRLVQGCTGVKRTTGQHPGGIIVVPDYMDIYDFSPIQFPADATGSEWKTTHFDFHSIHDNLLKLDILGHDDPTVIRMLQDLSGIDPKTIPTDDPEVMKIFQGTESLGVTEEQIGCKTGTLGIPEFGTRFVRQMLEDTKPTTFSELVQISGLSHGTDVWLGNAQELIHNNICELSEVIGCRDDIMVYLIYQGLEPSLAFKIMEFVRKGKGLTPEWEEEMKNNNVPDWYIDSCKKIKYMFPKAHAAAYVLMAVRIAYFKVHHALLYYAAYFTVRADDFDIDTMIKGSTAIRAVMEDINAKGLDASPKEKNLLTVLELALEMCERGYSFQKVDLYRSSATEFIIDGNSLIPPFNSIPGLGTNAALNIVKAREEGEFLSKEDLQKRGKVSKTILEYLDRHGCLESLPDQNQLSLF
How it was run: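 Double-stranded DNA product detected by PicoGreen fluorescence after EDTA quench. Compound incubated with B. subtilis holoenzyme (PolC, beta subunit, SSB, primase) before substrate addition; primed replication of M13Gori with dNTPs and NTPs at room temperature; DMSO defines 0% inhibition.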

[9] = molecular target: Tumor susceptibility gene 101 protein (Homo sapiens) (UniProt Q99816); assay: qHTS Validation Assay for Iinhibitors of HIV-1 Budding by Blocking the Interaction of PTAP/TSG101 (AID 485342; calls by dose curve)
Sequence of Tumor susceptibility gene 101 protein (Homo sapiens) (Q99816 whole entry, looked up, the tested form may be a part): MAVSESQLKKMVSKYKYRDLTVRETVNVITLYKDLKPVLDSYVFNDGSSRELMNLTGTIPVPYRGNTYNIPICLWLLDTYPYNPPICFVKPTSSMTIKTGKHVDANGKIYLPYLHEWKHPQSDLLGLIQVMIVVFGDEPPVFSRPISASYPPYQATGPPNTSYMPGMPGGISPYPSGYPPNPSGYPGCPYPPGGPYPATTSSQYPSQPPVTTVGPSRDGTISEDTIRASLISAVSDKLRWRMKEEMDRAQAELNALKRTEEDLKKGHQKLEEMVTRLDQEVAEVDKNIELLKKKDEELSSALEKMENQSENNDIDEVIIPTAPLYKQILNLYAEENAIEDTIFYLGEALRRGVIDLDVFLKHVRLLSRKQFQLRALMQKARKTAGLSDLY
How it was run: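 Fluorescence polarization of 50 nM FITC-PTAP peptide bound to 10 uM Tsg101 binding domain was read after 20 min room-temperature incubation with compounds, in 10 mM HEPES pH 7.5, 0.15 M NaCl, 0.01% Tween 20.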

[10] = molecular target: Beta-2 adrenergic receptor (Homo sapiens) (UniProt P07550); assay: qHTS validation assay of beta-arrestin-biased ligands of beta2-adrenergic receptor (AID 485366)
Sequence of Beta-2 adrenergic receptor (Homo sapiens) (P07550 whole entry, looked up): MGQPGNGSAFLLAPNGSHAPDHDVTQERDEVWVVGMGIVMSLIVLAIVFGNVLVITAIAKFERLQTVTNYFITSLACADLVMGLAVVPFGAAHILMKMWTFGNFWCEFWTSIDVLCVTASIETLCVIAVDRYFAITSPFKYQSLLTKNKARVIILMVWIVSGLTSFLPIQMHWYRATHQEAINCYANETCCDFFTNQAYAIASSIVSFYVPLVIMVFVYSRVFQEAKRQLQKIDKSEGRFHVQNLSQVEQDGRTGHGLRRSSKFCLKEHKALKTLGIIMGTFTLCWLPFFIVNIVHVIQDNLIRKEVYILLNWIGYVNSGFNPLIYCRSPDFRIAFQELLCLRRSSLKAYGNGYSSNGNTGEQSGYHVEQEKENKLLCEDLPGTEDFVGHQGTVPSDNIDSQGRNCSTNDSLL
How it was run: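 Values derive from curve-fitted %Activity of a luminescent beta-arrestin recruitment reporter; compounds tested up to 46 microM on Tango cells for 18 hr at 37 degrees C, 5% CO2.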

[11] = Quantitative high throughput screen for delayed death inhibitors of the malarial parasite plastid, 96 hour incubation (AID 488745); further: nearly all actives have a fitted effect of over 70% in size; further: potency means the concentration at half of the fitted maximal effect
How it was run: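 Luciferase-expressing P. falciparum in erythrocytes (2% hematocrit, 0.1% parasitemia) incubated with compound for 96 h at 37 C, 5% CO2, in RPMI 1640 with 0.5% Albumax. Growth inhibition read as decreased luminescence.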

[12] = Quantitative high throughput screen for delayed death inhibitors of the malarial parasite plastid, 48 hour incubation (AID 488752); further: nearly all actives have a fitted effect of over 65% in size
How it was run: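 Erythrocytes infected with firefly luciferase-expressing P. falciparum (2% hematocrit, 0.1% parasitemia) cultured with compound for 48 h at 37 C, 5% CO2, in RPMI 1640/0.5% Albumax. Growth inhibition read as loss of luminescence.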

[13] = molecular target: Thioredoxin reductase 1, cytoplasmic (Rattus norvegicus) (UniProt O89049); assay: qHTS Assay for Substrates of Mammalian Selenoprotein Thioredoxin Reductase 1 (TrxR1) (AID 488772);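 further: NADPH fluorescence in the first read after selenite addition and not the 8 min delta; series mostly up to about 57 µM; a drop in NADPH fluorescence below the no-compound background marks a TrxR1 substrate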
Sequence of Thioredoxin reductase 1, cytoplasmic (Rattus norvegicus) (O89049 whole entry, looked up): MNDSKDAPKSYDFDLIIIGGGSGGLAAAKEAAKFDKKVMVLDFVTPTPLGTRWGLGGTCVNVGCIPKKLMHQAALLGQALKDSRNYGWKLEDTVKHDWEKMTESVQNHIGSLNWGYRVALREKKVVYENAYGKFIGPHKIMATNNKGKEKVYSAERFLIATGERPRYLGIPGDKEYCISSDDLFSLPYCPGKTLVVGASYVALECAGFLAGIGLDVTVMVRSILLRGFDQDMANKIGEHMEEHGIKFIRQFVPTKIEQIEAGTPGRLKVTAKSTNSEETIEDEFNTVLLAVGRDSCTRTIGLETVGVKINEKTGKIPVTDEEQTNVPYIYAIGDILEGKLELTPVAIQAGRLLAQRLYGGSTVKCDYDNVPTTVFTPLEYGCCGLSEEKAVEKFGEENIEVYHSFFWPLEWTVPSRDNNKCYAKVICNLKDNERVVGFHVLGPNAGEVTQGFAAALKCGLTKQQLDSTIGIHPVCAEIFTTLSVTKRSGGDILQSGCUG
How it was run: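 Quantitative HTS in Tris-HCl buffer at pH 7.5 with EDTA and Tween-20, using rat TrxR1, 400 uM NADPH and 400 uM selenite (final). A fall in initial NADPH fluorescence relative to background marked substrate behaviour.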

[14] = molecular target: Thioredoxin reductase 1, cytoplasmic (Rattus norvegicus) (UniProt O89049); assay: qHTS Assay for Inhibitors of Mammalian Selenoprotein Thioredoxin Reductase 1 (TrxR1) (AID 488773); settings: Potency: inhibition; further: nearly all actives have a fitted effect of over 40% in size; further: potency means the concentration at half of the fitted maximal effect
How it was run: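 Steps: enzyme (90 nM) plus NADPH (400 uM final), 5 min at ~22 deg C; compound added, 15 min; selenite (400 uM final) added; fluorescence followed for 8 min. Concentration-response curves derived from the normalized delta values.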

[15] = molecular target: M-phase phosphoprotein 8 (Homo sapiens) (UniProt Q99549); assay: qHTS Validation Assay for Inhibitors for MPP8 Chromodomain Interactions with Methylated Histone Tails (AID 488949); further: nearly all actives have a fitted effect of over 55% in size; further: potency means the concentration at half of the fitted maximal effect
How it was run: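 AlphaScreen proximity signal from streptavidin donor and Ni-chelate acceptor beads (10 ug/mL each) reported binding of MPP8 to trimethyl-K9 H3(1-18) peptide, both at 50 nM. The complex formed 30 min before a 30 min compound exposure at room temperature, in PBS pH 7.4.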

[16] = molecular target: Chromobox protein homolog 1 (Homo sapiens) (UniProt P83916); assay: qHTS Validation Assay for Inhibitors of HP1-beta Chromodomain Interactions with Methylated Histone Tails (AID 488953); further: nearly all actives have a fitted effect of over 50% in size; further: potency means the concentration at half of the fitted maximal effect
Sequence of Chromobox protein homolog 1 (Homo sapiens) (P83916 whole entry, looked up): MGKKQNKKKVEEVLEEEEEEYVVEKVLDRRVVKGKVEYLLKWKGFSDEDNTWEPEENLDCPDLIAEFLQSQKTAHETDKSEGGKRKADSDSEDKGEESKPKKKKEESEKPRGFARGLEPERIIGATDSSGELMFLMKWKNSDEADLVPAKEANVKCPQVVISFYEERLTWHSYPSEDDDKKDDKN
How it was run: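 HP1-beta (50 nM) preformed 30 min with biotinylated H3(1-18)K9me3 peptide (50 nM) in PBS pH 7.4, 0.01% Tween-20. Compounds added for 30 min at room temperature. Complex disruption read by AlphaScreen with streptavidin donor/nickel chelate acceptor beads (10 ug/mL each).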

[17] = qHTS Validation Assay to Find Inhibitors of Chronic Active B-Cell Receptor Signaling (AID 485345; active means well fitted curve in the direction sought with a large enough effect in the main read-out, with a control signal flat, not every such curve was filed as active)
How it was run: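 Read-out: ratio of filter-corrected green (IkappaBalpha fusion) to red (native) luciferase signal in doxycycline-induced TMD8 cells after 4 h at 37C. Titration spanned 46 uM–3 nM; Data were normalised to basal cells and 10 uM MG-132 wells.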

[18] = molecular target: ATP-dependent 6-phosphofructokinase (Trypanosoma brucei brucei) (UniProt O15648); assay: qHTS Validation Assay to Find Inhibitors of T. brucei phosphofructokinase (AID 485368)
Sequence of ATP-dependent 6-phosphofructokinase (Trypanosoma brucei brucei) (O15648 whole entry, looked up): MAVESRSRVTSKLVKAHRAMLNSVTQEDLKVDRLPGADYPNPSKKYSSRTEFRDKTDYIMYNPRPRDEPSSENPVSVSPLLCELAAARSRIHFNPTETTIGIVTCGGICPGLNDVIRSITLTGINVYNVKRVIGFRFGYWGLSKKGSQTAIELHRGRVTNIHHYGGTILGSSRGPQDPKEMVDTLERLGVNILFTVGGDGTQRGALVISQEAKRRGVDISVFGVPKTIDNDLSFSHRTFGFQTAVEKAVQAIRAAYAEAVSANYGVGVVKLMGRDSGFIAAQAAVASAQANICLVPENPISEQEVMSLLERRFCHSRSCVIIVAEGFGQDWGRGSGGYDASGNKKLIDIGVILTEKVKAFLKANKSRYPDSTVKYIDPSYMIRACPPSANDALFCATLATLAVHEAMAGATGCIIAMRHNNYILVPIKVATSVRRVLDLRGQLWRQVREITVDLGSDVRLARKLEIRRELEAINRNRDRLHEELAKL
How it was run: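 Enzyme reaction in triethanolamine buffer pH 8.0 with 5 mM MgCl2, 0.01% Tween20 and 0.1% BSA; PFK 1.25 nM, F6P 0.5 mM, ATP 0.1 mM, 45 min RT. ADP quantified by ADP-Glo.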

[19] = molecular target: Flap endonuclease 1 (Homo sapiens) (UniProt P39748); assay: qHTS Validation Assay for the Inhibitors of Human Flap endonuclease 1 (FEN1) (AID 488816); further: potency means the concentration at half of the fitted maximal effect
Sequence of Flap endonuclease 1 (Homo sapiens) (P39748 whole entry, looked up): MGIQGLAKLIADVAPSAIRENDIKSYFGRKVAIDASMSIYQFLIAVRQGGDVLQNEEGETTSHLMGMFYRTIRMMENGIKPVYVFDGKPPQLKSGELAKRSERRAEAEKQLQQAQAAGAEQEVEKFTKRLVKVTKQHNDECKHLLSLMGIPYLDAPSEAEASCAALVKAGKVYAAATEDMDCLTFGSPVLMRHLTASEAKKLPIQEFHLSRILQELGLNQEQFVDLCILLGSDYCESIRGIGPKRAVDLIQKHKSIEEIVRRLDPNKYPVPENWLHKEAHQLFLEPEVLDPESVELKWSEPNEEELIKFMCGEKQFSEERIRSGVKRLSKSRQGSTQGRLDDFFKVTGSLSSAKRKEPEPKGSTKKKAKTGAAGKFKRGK
How it was run: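 Readings taken at 0 and 15 min after starting the reaction with 50 nM (final) substrate supplied the signal. Compounds had first sat with 10 nM FEN1 reagent for 15 min at room temperature. Values come from Hill-equation concentration-response fits.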

Row | Compound | Potency [1] | Potency [2] | Potency [3] | Potency [4] | Potency [5] | Potency [6] | Potency [7] | Potency [8] | outcome [9] | outcome [10] | Potency [11] | Potency [12] | outcome [13] | Potency [14] | Potency [15] | Potency [16] | Potency [17] | Potency [18] | Potency [19]
1 | NC(=O)COc1c(F)cc(SCCNS(=O)(=O)c2ccccc2)cc1F | inactive | inactive | inactive | inactive | inactive | inactive | inactive | inactive | inactive | inactive | inactive | inactive | inactive | inactive | inactive | inactive |  |  | 
2 | OCc1cnc[nH]1 | inactive | inactive | inactive | inactive | inactive | inactive | inactive |  | inactive | inactive |  |  | inactive | inactive | inactive | inactive | inactive |  | 
3 | Cc1[nH]c2ccc(O)cc2c1CCN | inactive | inactive | inactive | inactive | inactive | inactive | inactive |  | inactive | inactive |  |  | inactive | inactive | inactive |  | inactive | inactive | 
4 | CC(N)Cc1c[nH]c2ccc(O)cc12 (stereo not drawn) | inactive | inactive | inactive | inactive | inactive | inactive | inactive |  | inactive | inactive |  | inactive | inactive |  | inactive |  | inactive | inactive | 
5 | CCCN(CCC)C1Cc2cc(OC)c(OC)cc2C1 | inactive | inactive | inactive | inactive | inactive | inactive |  |  | inactive | inactive | inactive | inactive | inactive | inactive | inactive | inactive | inactive |  | inactive
6 | CCCN(CCC)[C@@H]1CCc2cccc(O)c2C1 | inactive | inactive | inactive | inactive | inactive | inactive | inactive |  | inactive | inactive |  |  | inactive | inactive | inactive |  | inactive | inactive | inactive
7 | COC(=O)N1CCN(C(=O)Cc2ccc(Cl)c(Cl)c2)C(CN2CCCC2)C1 (stereo not drawn) | inactive | inactive | inactive | inactive | inactive | inactive | inactive |  | inactive | inactive | inactive |  | inactive | inactive | inactive |  | inactive |  | inactive
8 | C#CCN[C@H](C)Cc1ccccc1 | inactive | inactive | inactive | inactive | inactive | inactive |  | inactive | inactive | inactive | inactive |  | inactive | inactive | inactive | inactive | inactive | inactive | 
9 | C/C(O)=C(\C#N)C(=O)Nc1cc(Br)ccc1Br | inactive | inactive | inactive | inactive | inactive | inactive | inactive |  | inactive | inactive | inactive | inactive | inactive | inactive | inactive |  |  |  | inactive
10 | CCCN(CCC)[C@H]1CCc2c(F)ccc(O)c2C1 | inactive | inactive | inactive | inactive | inactive | inactive |  | inactive | inactive | inactive | 2940 nM (active) |  | inactive | inactive | inactive |  | inactive | inactive | inactive
11 | C=CCN1CCC23c4c5ccc(O)c4O[C@H]2C(=O)CC[C@@]3(O)C1C5 (stereo partly drawn) | inactive | inactive | inactive | inactive | inactive | inactive | inactive |  | inactive | inactive | inactive |  | inactive | inactive | inactive | inactive | inactive | inactive | inactive
12 | CN1CCC(c2c[nH]c3ccc(O)cc23)CC1 | inactive | inactive | inactive | inactive | inactive | inactive | inactive |  | inactive | inactive |  | inactive | inactive | inactive | inactive | inactive | inactive | inactive | inactive
13 | CN(N=O)c1ccc(O)c(O)c1 | inactive | inactive | inactive | inactive | inactive | inactive | 4140 nM (active) |  | inactive | inactive | inactive |  | inactive | 947 nM (active) | 2.51 µM (active) and 2.38 µM (active) | 1580 nM (active) | inactive |  | 2670 nM (active)
14 | CC(C)(C)c1cc(C=C(C#N)C#N)cc(C(C)(C)C)c1O | inactive | inactive | 2330 nM (active) | 4140 nM (active) | 2510 nM (active) | 158 nM (active) | inactive |  | inactive | inactive | 1850 nM (active) |  |  | 16800 nM (active) | 10 µM (active) | 7940 nM (active) |  |  | inactive
15 | CC(N)c1cccc(Cl)c1Cl (stereo not drawn) | inactive | inactive | inactive | inactive | inactive | inactive |  |  | inactive | inactive | inactive | inactive | inactive | inactive | inactive | inactive | inactive |  | inactive
16 | NNC(N)=O | inactive | inactive | inactive | inactive | inactive | inactive |  |  | inactive | inactive | inactive | inactive | inactive | inactive | inactive | inactive | inactive | inactive | inactive
